Laboratory results published in the supplement of paper PMC10127200.
Counter-ions that a name gives are not always drawn.

Each compound was assayed on FB (assay: Euclidean distance of Cell Painting phenotypic profile (signed KS, 77 features) to DMSO centroid (dimensionless distance); 5 or 10 uM (library dependent); higher = stronger phenotypic change vs DMSO (phenoactivity)). Settings: 48 h.
In short: (§1)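 Five cancer lines, together with a healthy fibroblast line, received library compounds for 48 h at a library-dependent 10 or 5 uM and 0.1% DMSO final. Harmony then derived 77 features from confocal 20X images (9 fields/well) of the stained cells, scoring each as a signed Kolmogorov-Smirnov statistic against same-plate vehicle wells. After plate-position correction, correlation weighting and replicate averaging at the top dose, phenoactivity was taken as each profile's Euclidean distance to the median vehicle profile.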

Compared with `COc1c(C)c(C(=O)c2ccc(N)c(C(=O)O)c2)n2ccccc12`, `CC[C@@H](Nc1c(Nc2cccc(C(=O)N(C)C)c2O)c(=O)c1=O)c1ccc(C)o1` is lower in Euclidean distance: 1.47 for the first, 0.605 for the second.

Going from `CN[C@H]1C(=O)N[C@@H]2Cc3ccc(cc3)Oc3cc4cc(c3O[C@@H]3O[C@H](C(=O)O)[C@@H](O)[C@H](O)[C@H]3NC(=O)CCCCCCCCC(C)C)Oc3ccc(cc3Cl)[C@@H](O)[C@@H]3NC(=O)[C@H](NC(=O)[C@@H]4NC(=O)[C@@H](NC2=O)c2cc(cc(O)c2Cl)Oc2cc1ccc2O)c1ccc(O)c(c1)-c1c(O[C@H]2O[C@H](CO)[C@@H](O)[C@H](O)[C@@H]2O)cc(O)cc1[C@@H](C(=O)NCCCN(C)C)NC3=O` [Dalbavancin] to `CCCCNC(=O)NS(=O)(=O)c1ccc(C)cc1` [Tolbutamide], the Euclidean distance rises from 0.48 to 0.823.

The compounds below were run on HEPG2 in the same assay as above. Settings: 48 h.
In short: as §1

Compared with `O=C(CCc1ccc(O)cc1)c1c(O)cc(O)cc1O` [Phloretin], `O=C(O)Cc1ccccc1Nc1c(Cl)cccc1Cl` [Diclofenac Epolamine] is lower in Euclidean distance: 1.23 for the first, 0.65 for the second.

First: CS(=O)(=O)c1ccc([C@@H](O)[C@@H](CO)NC(=O)C(Cl)Cl)cc1 [Thiamphenicol]
Second: CCCCOC(=O)c1ccc(N)cc1 [Butamben]
The Euclidean distance of the first is higher: 0.983 for the first, 0.737 for the second.

First: CCCCCCCCCC(=O)OC1(c2ccc(Cl)cc2)CCN(CCCC(=O)c2ccc(F)cc2)CC1 [Haloperidol Decanoate]
Second: CCCCc1nc(-c2ccc(OCCCN(CC)CC)cc2)cn1-c1ccc(Oc2ccc(Cl)cc2)cc1 [Azeliragon]
The Euclidean distance of the first is lower: 0.961 for the first, 1.05 for the second.

Compared with `CC(C)(C)NCC(O)c1cc(O)cc(O)c1` (configuration not stated) [Terbutaline Sulfate], `CC(C)NNC(=O)c1ccncc1` [Iproniazid] is lower in Euclidean distance: 0.547 for the first, 0.379 for the second.

Compared with `CN(C)CCCN1c2ccccc2Sc2ccccc21` [Promazine hydrochloride], `Oc1c2ccccc2c2c3c(cccc13)N=N2` is lower in Euclidean distance: 2.01 for the first, 1.13 for the second.

First: COCCCN1CCC(NC(=O)c2cc(Cl)c(N)c3c2OCC3)CC1 [Prucalopride Succinat]
Second: CCc1c(C)[nH]c2c1C(=O)C(CN1CCOCC1)CC2 (configuration not stated) [Molindone hydrochloride]
The Euclidean distance of the first is higher: 0.684 for the first, 0.317 for the second.

Going from `O=C(O)C(O)C(O)C(=O)O` (configuration not stated) [Tartaric acid] to `CC(C)(S)[C@@H](N)C(=O)O` [Penicillamine], the Euclidean distance rises from 0.481 to 1.02.

First: COc1ccc(COc2ccc(Cc3cnc(N)nc3N)cc2OC)cc1
Second: COc1ccc(-c2nc3cc(C4=NNC(=O)CC4C)ccc3[nH]2)cc1 (configuration not stated) [Pimobendan]
The Euclidean distance of the first is higher: 2.08 for the first, 1.2 for the second.

Going from `CCCCCCCCCCCCC[N+](C)(C)Cc1ccccc1` [Benzalkonium chloride] to `Nc1ncnc2c1c(-c1cccc(OCc3ccccc3)c1)cn2C1CC(CN2CCCC2)C1` (configuration not stated), the Euclidean distance rises from 2.12 to 3.36.

First: CCCNS(=O)(=O)Nc1ncnc(OCCOc2ncc(Br)cn2)c1-c1ccc(Br)cc1 [Macitentan]
Second: CCN(CC)CCNC(=O)c1c(C)[nH]c(/C=C2\C(=O)Nc3ccc(F)cc32)c1C [Sunitinib]
The Euclidean distance of the first is lower: 0.806 for the first, 3.3 for the second.

First: Fc1ccc([C@@H]2CCNC[C@H]2COc2ccc3c(c2)OCO3)cc1 [Paroxetine HCl]
Second: O=C(NCc1c(F)cc(F)cc1F)c1cn2c(c(O)c1=O)C(=O)N1[C@H]3CC[C@H](C3)O[C@@H]1C2 [Bictegravir]
The Euclidean distance of the first is higher: 2.28 for the first, 1.04 for the second.

Going from `CCCCCCCCCC(=O)N[C@H]1[C@H](Oc2c3cc4cc2Oc2ccc(cc2Cl)[C@@H](O[C@@H]2O[C@H](CO)[C@@H](O)[C@H](O)[C@H]2NC(C)=O)[C@@H]2NC(=O)[C@H](NC(=O)[C@@H]4NC(=O)[C@H]4NC(=O)[C@@H](Cc5ccc(c(Cl)c5)O3)NC(=O)[C@H](N)c3ccc(O)c(c3)Oc3cc(O)cc4c3)c3ccc(O)c(c3)-c3c(OC4O[C@H](CO)[C@@H](O)[C@H](O)[C@@H]4O)cc(O)cc3[C@@H](C(=O)O)NC2=O)O[C@H](CO)[C@@H](O)[C@@H]1O` (some centres not stated) [Teicoplanin] to `COC(=O)C1=C(C)NC(C)=C(C(=O)OCCN2CCN(C(c3ccccc3)c3ccccc3)CC2)C1c1cccc([N+](=O)[O-])c1` (configuration not stated) [Manidipine 2HCl], the Euclidean distance rises from 1.39 to 1.84.

First: C#CCN(C)CCCOc1ccc(Cl)cc1Cl [Clorgyline HCl]
Second: COc1ccccc1N1CCN(CCN2C(=O)CC3(CCCC3)CC2=O)CC1
The Euclidean distance of the first is lower: 0.806 for the first, 1.77 for the second.

Compared with `Nc1nccs1` [Aminothiazole], `COc1nc(C)nc(Cl)c1NC1=NCCN1` [Moxonidine] is higher in Euclidean distance: 0.971 for the first, 2.14 for the second.
